Test results reported in PubChem BioAssay (EPA / NIEHS).
“And” between values parts separate entries of the source, which are not always exact repeats. Identical values can stand only once. More than one record can exist for a structure, and the calls need not agree. The source made the active and inactive calls. The calls were made as follows: active = hit-call score of the fitted dose curve at least 0.9, where 1 is the maximum; inactive = score below 0.9.

Legend:
[1] = biological target: Transcription factor E2F1 (Homo sapiens) (UniProt Q01094); assay: ATG_E2F_CIS: Attagene CIS-FACTORIAL HepG2 Assay for human E2F Transcription Factor 1 (AID 2282935); settings: HepG2 Attagene cis-reporter, E2F reporter RNA transcripts; actives raise or lower the signal
Chain of Transcription factor E2F1 (Homo sapiens) (Q01094 whole entry, looked up): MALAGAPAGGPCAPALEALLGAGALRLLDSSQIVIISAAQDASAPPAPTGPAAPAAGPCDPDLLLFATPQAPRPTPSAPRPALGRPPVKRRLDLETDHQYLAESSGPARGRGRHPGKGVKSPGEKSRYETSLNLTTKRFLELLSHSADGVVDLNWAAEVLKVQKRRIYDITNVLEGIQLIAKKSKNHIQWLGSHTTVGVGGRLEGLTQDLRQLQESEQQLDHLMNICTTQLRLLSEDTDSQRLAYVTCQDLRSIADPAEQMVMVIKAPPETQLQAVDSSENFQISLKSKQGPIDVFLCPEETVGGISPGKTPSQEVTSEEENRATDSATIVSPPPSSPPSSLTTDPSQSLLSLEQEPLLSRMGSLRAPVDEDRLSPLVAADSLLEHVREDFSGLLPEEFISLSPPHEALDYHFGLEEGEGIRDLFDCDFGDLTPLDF
In short: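 Cis-element reporter mRNA induction in transiently transfected HepG2, 24 h exposure. Activity fitted in both directions relative to DMSO negative control.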

[2] = ATG_E_Box_CIS: Attagene CIS-FACTORIAL HepG2 Assay for human Enhancer Box (E-box) (AID 2282936); settings: HepG2 E-box cis-reporter transcription, actives raise or lower the signal
In short: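 Cells: HepG2 (human liver), transient MRTU transfection. Exposure 24 h. RNA → oligo(dT) RT → PCR → 6-FAM label → HpaI → CE. Activity fitted both directions relative to DMSO.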

[3] = ATG_EGR_CIS: Attagene CIS-FACTORIAL HepG2 Assay for human Early Growth Response 1 (EGR1) (AID 2282938); settings: HepG2 Attagene CIS-FACTORIAL EGR reporter mRNA; actives raise or lower the signal
In short: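 Read-out: fluorescent reporter-mRNA fragments resolved by capillary electrophoresis after RT-PCR, 24 h post-dose in transiently transfected HepG2. Endogenous transcription-factor activity reported via cis-element-regulated reporter units; gain or loss fitted relative to DMSO.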

[4] = ATG_M_19_CIS: Attagene CIS-FACTORIAL HepG2 Assay for M19 Transcription Factor (Internal Marker) (AID 2282939); settings: HepG2 Attagene CIS-FACTORIAL M19 internal marker reporter; actives raise or lower the signal
In short: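 HepG2 cells transiently transfected with cis-regulated multiplexed reporter units, dosed 24 h. Reporter mRNA quantified by RT-PCR and capillary electrophoresis; internal background marker fitted bidirectionally versus DMSO.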

[5] = ATG_ERE_CIS: Attagene CIS-FACTORIAL HepG2 Assay for Estrogen Response Element (ERE) (AID 2282940); settings: HepG2 ERE cis-reporter, Attagene RNA transcript; actives raise or lower the signal
In short: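 HepG2 cells transiently transfected with multiplexed cis-element reporter units, measuring endogenous transcription factor activity; ERE reporter mRNA quantified after 24 h exposure by RT-PCR, fluorescent labelling, HpaI digestion and capillary electrophoresis. Bidirectional change versus DMSO.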

[6] = ATG_Ets_CIS: Attagene CIS-FACTORIAL HepG2 Assay for human Erythroblast Transformation Specific (ETS) (AID 2282941); settings: HepG2 ETS cis-reporter transcription, actives raise or lower the signal
In short: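 HepG2 cells transiently transfected with cis-promoter reporter transcription units were dosed for 24 h; reporter mRNA was measured by RT-PCR, 6-FAM primer extension, HpaI digestion and capillary electrophoresis, with bidirectional fitting against DMSO baseline.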

[7] = ATG_FoxO_CIS: Attagene CIS-FACTORIAL HepG2 Assay for human Forkhead box O (FoxO) (AID 2282943); settings: HepG2 Attagene cis-reporter, FoxO element, mRNA; actives raise or lower the signal
In short: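 Endogenous transcription factor activity read from multiplexed cis-promoter reporter transcripts in transiently transfected HepG2, 24 h after dosing. Reporter RNA measured via RT-PCR plus capillary electrophoresis of FAM-labeled products; gain or loss relative to DMSO.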

[8] = ATG_GATA_CIS: Attagene CIS-FACTORIAL HepG2 Assay for human GATA Binding Protein (AID 2282944); settings: HepG2 GATA cis-element reporter, Attagene multiplex mRNA; actives raise or lower the signal
In short: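 HepG2 cells transiently transfected with multiplexed cis-element reporter units measure endogenous GATA activity; after 24 h compound exposure, reporter mRNA quantified by RT-PCR and capillary electrophoresis. Changes fitted in both directions vs DMSO.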

[9] = ATG_GLI_CIS: Attagene CIS-FACTORIAL HepG2 Assay for human Zinc Finger Protein GLI1 (AID 2282945); settings: HepG2, Attagene cis-factorial reporter mRNA, GLI element; actives raise or lower the signal
In short: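 Bidirectional curve fits relative to DMSO, using reporter mRNA levels from RT-PCR plus capillary electrophoresis. Cells were HepG2 transiently carrying cis-regulated reporter constructs, harvested 24 h after dosing.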

[10] = ATG_GRE_CIS: Attagene CIS-FACTORIAL HepG2 Assay for human Glucocorticoid Response Elements (GRE) (AID 2282947); settings: HepG2 GRE cis-reporter, Attagene multiplex mRNA; actives raise or lower the signal
In short: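 Transient MRTU transfection of human HepG2 liver cells; cis-regulated reporters report endogenous factors. 24 h dosing → RNA isolation → RT-PCR → 6-FAM primer extension → HpaI cut → CE fragment analysis. Bidirectional fit, DMSO negative control.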

[11] = ATG_ISRE_CIS: Attagene CIS-FACTORIAL HepG2 Assay for human Interferon Regulatory Factor 1 (IRF1) binding to an Interferon-Stimulated Response Element (ISRE) (AID 2282948); settings: HepG2 ISRE cis-reporter (Attagene), mRNA transcription readout; actives raise or lower the signal
In short: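 HepG2 cells transiently transfected with multiplexed cis-promoter reporter units; after 24 h compound exposure, reporter mRNA quantified by RT-PCR, FAM labelling, HpaI digestion and capillary electrophoresis. Bidirectional fit versus DMSO baseline.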

[12] = ATG_M_32_CIS: Attagene CIS-FACTORIAL HepG2 Assay for M32 Transcription Factor (Internal Marker) (AID 2282949); settings: HepG2 Attagene cis-factorial M32 reporter, mRNA; actives raise or lower the signal;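 also: background control marker of the multiplexed CIS panel rather than a real target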
In short: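 Fluorescent capillary electrophoresis peaks of HpaI-digested, FAM-labelled RT-PCR reporter products give the signal. Source: transiently transfected human liver HepG2 cells, 24 h after chemical dosing; bidirectional fitting against DMSO.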

[13] = ATG_M_06_CIS: Attagene CIS-FACTORIAL HepG2 Assay for M06 Transcription Factor (Internal Marker) (AID 2282950); settings: HepG2 Attagene CIS-FACTORIAL M06 internal marker reporter; actives raise or lower the signal
In short: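 Internal background marker within multiplexed cis-reporter HepG2 system. Cells transiently transfected, dosed 24 h; reporter mRNA measured by RT-PCR, HpaI digestion and capillary electrophoresis. Bidirectional fit relative to DMSO.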

[14] = biological target: Hypoxia-inducible factor 1-alpha (Homo sapiens) (UniProt Q16665); assay: ATG_HIF1a_CIS: Attagene CIS-FACTORIAL HepG2 Assay for human Hypoxia Inducible Factor 1 (HIF1A) (AID 2282951); settings: HepG2 Attagene cis-factorial HIF1a reporter transcription; actives raise or lower the signal
Chain of Hypoxia-inducible factor 1-alpha (Homo sapiens) (Q16665 whole entry, looked up): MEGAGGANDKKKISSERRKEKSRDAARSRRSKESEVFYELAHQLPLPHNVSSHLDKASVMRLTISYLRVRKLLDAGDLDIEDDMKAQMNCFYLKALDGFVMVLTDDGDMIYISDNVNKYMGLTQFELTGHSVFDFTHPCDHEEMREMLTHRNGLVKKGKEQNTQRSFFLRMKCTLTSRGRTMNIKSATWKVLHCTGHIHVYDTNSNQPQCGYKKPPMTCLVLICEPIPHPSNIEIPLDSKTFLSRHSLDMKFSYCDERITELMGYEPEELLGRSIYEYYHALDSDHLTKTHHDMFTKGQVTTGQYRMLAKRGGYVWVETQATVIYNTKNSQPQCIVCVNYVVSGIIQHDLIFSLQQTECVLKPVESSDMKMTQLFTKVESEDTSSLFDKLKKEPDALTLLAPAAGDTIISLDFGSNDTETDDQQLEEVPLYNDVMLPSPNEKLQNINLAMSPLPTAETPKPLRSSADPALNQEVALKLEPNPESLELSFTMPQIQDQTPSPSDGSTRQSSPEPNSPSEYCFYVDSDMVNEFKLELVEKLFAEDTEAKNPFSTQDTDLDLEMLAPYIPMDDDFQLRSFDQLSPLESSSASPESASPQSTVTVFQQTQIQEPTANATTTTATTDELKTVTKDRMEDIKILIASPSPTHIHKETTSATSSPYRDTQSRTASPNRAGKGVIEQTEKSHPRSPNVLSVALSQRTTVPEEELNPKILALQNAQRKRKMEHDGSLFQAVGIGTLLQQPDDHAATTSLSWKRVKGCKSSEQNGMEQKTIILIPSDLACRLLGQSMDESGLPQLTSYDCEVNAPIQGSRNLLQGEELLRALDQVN
In short: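 RT-PCR/capillary electrophoresis fluorescence readout of reporter transcripts from endogenous-TF-driven cis elements in transfected HepG2 cells, 24 h exposure; activity fitted in both directions against DMSO controls.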

[15] = biological target: Heat shock factor protein 1 (Homo sapiens) (UniProt Q00613); assay: ATG_HSE_CIS: Attagene CIS-FACTORIAL HepG2 Assay for human Heat Shock Transcription Factor 1 (HSE) (AID 2282953); settings: HepG2 HSE cis-reporter, Attagene RNA transcription; actives raise or lower the signal
Chain of Heat shock factor protein 1 (Homo sapiens) (Q00613 whole entry, looked up): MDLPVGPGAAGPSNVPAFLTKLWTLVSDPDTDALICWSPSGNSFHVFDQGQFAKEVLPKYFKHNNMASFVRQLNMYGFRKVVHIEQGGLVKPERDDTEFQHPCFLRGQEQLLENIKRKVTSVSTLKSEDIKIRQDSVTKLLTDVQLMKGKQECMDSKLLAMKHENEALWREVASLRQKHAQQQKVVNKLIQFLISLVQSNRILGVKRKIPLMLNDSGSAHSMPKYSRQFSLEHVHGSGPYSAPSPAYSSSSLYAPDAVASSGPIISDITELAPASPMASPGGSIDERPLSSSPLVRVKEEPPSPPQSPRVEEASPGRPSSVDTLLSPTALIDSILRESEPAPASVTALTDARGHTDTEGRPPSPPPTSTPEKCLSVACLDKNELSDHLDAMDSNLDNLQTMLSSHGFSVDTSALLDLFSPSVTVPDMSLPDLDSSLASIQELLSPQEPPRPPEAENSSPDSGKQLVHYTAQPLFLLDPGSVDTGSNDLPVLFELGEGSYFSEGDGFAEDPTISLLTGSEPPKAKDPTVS
In short: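 HepG2 cells transfected with cis-promoter reporter units sensing endogenous transcription factor activity; reporter mRNA quantified 24 h post-dose by RT-PCR and capillary electrophoresis of 6-FAM-labelled products. Bidirectional fitting against DMSO.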

[16] = biological target: Hepatocyte nuclear factor 3-beta (Homo sapiens) (UniProt Q9Y261); assay: ATG_FoxA2_CIS: Attagene CIS-FACTORIAL HepG2 Assay for human Forkhead box A2 (FOXA2) (AID 2282942); settings: HepG2 cis-reporter transcription factor activity, 24 h; actives raise or lower the signal
Chain of Hepatocyte nuclear factor 3-beta (Homo sapiens) (Q9Y261 whole entry, looked up): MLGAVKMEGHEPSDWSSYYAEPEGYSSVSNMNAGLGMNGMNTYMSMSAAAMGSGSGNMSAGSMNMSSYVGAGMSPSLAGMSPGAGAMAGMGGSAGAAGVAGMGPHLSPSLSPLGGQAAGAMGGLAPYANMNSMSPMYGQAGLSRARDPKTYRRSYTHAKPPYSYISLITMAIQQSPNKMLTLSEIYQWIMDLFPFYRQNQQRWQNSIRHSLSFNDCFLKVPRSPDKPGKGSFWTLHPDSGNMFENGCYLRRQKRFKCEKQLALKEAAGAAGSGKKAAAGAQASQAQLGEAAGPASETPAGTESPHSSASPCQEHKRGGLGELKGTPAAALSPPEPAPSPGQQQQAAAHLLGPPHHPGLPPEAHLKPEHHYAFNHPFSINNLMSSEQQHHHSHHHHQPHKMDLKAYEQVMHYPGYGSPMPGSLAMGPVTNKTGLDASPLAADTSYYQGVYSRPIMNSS
In short: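 Readout: fluorescent reporter transcripts resolved by capillary electrophoresis after RT-PCR. Transiently transfected HepG2, 24 h compound exposure, endogenous TF activity at cis promoter elements. Gain or loss of signal fitted relative to DMSO.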

[17] = ATG_MRE_CIS: Attagene CIS-FACTORIAL HepG2 Assay for human Metal Responsive Element (MRE) (AID 2282954); settings: HepG2 MRE cis-reporter transcription, Attagene multiplex; actives raise or lower the signal
In short: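 Transient MRTU transfection of HepG2 (FuGene 6); 24 h dosing; total RNA → oligo(dT) RT, PCR, 6-FAM primer extension, HpaI cut, CE. Bidirectional fit vs DMSO.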

[18] = biological target: Hepatocyte nuclear factor 6 (Homo sapiens) (UniProt Q9UBC0); assay: ATG_HNF6_CIS: Attagene CIS-FACTORIAL HepG2 Assay for human Hepatocyte Nuclear Factor 6 (HNF6) (AID 2282952); settings: HepG2 Attagene cis-factorial HNF6 reporter transcription; actives raise or lower the signal
Chain of Hepatocyte nuclear factor 6 (Homo sapiens) (Q9UBC0 whole entry, looked up): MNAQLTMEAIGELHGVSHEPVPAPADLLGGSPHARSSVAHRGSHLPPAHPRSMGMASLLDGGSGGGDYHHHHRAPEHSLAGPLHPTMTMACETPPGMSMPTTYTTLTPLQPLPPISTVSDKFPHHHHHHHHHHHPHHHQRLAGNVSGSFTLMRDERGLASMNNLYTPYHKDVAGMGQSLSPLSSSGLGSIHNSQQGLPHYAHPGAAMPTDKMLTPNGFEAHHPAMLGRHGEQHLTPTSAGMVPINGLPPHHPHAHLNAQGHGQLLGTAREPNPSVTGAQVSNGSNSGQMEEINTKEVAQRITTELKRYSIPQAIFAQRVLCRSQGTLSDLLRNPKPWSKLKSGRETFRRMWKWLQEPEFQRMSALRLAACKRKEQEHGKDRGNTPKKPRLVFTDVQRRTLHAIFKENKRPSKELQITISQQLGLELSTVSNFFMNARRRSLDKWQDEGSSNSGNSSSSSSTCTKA
In short: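 HepG2, transient MRTU transfection (cis promoters); 24 h chemical exposure; total RNA → oligo(dT) RT → PCR → 6-FAM labelling → HpaI cut → CE; bidirectional fit vs DMSO.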

[19] = ATG_M_61_CIS: Attagene CIS-FACTORIAL HepG2 Assay for M61 Transcription Factor (Internal Marker) (AID 2282937); settings: HepG2 Attagene CIS-FACTORIAL M61 internal marker reporter; actives raise or lower the signal
In short: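 Readout: fluorescent reporter mRNA fragments resolved by capillary electrophoresis after RT-PCR. Transiently transfected human HepG2 cells carried MRTU constructs reporting endogenous TF activity; 24 h chemical exposure; gain or loss of signal fitted relative to DMSO.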

[20] = biological target: Bile acid receptor (Homo sapiens) (UniProt Q96RI1); assay: ATG_IR1_CIS: Attagene CIS-FACTORIAL HepG2 Assay for human Nuclear Receptor Subfamily 1 Group H Member 4 (NR1H4), IR1 submotif (AID 2282946); settings: IR1 reporter transcription, actives raise or lower the signal
Chain of Bile acid receptor (Homo sapiens) (Q96RI1 whole entry, looked up, the tested form may be a part): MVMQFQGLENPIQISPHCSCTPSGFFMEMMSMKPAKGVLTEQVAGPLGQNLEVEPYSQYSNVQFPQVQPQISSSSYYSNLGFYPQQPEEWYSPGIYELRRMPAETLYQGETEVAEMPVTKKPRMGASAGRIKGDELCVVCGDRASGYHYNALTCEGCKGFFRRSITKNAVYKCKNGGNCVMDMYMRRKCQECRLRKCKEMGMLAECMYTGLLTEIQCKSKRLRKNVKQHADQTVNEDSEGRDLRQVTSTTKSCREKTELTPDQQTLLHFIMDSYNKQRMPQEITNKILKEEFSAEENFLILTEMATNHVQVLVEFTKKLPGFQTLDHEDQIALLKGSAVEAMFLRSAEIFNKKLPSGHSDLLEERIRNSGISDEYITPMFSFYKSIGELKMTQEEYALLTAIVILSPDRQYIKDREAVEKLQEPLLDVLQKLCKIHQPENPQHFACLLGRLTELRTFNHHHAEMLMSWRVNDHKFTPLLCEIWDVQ
In short: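 Cells (human HepG2) carry transiently transfected cis-promoter reporter transcription units. Compounds are incubated 24 h, total RNA is reverse-transcribed and amplified, and labelled fragments are resolved by capillary electrophoresis. Curves use DMSO as baseline.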

Measured: AC50

CCCCCCCCCO
inactive: [1] | [2] | [3] | [4] | [5] | [6] | [7] | [8] | [9] | [10] | [11] | [12] | [13] | [14] | [15]

COc1ccccc1NC(=O)CC(C)=O
inactive: [1] | [2] | [3] | [4] | [5] | [6] | [16] | [7] | [8] | [9] | [11] | [12] | [13] | [14] | [15] | [17]

NCCN1CCNCC1
active: [5] 32.5 µM
inactive: [1] | [2] | [3] | [4] | [6] | [16] | [7] | [8] | [9] | [11] | [12] | [13] | [14] | [18] | [15]

C=CCOCC(O)CO (stereo not drawn)
active: [1] 149 µM | [8] 164 µM
inactive: [19] | [3] | [4] | [5] | [6] | [16] | [7] | [9] | [20] | [10] | [11] | [13] | [18] | [15]

COc1ccc(C(C)=O)cc1
inactive: [1] | [2] | [3] | [4] | [6] | [16] | [7] | [8] | [9] | [11] | [12] | [17]

CC(C)OB(OC(C)C)OC(C)C
inactive: [1] | [19] | [3] | [4] | [5] | [6] | [16] | [7] | [8] | [9] | [20] | [10] | [11] | [12] | [14] | [15] | [17]

CCOC(=O)CC1(C)OCC(C)O1 (stereo not drawn)
inactive: [1] | [2] | [3] | [4] | [5] | [6] | [7] | [8] | [9] | [11] | [13] | [14] | [18] | [15] | [17]

C[C@]12CC[C@@H]3c4ccc(O)cc4CC[C@H]3[C@@H]1CC[C@@H]2O
inactive: [1] | [2] | [3] | [4] | [6] | [16] | [7] | [8] | [9] | [10] | [11] | [13] | [18] | [15] | [17]
active: [17] 31.8 µM and 21 µM and 25.8 µM

CC1(C)CC(N)CC(C)(CN)C1 (stereo not drawn)
inactive: [1] | [2] | [3] | [4] | [5] | [7] | [8] | [9] | [10] | [11] | [12] | [13] | [14] | [18] | [15]
